Inconclusive results are not listed. The source made the active and inactive calls. Calls come from the whole dose curve; as a rule, active = well fitted inhibition curve with a large enough effect; inconclusive = small, poorly fitted or top-dose-only effect; inactive = flat fitted curve, though single readings scatter.
Key:
Experiment in all cases: qHTS profiling for inhibitors of Plasmodium falciparum proliferation (AID 504749); note: nearly all actives have a fitted effect of over 60% in size
Settings in all cases: P. falciparum in erythrocytes, SYBR Green DNA, 72 h; series mostly up to 28.7 µM
AS120 = tested on: AS120
Summary of the method: (§1)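 Infected RBCs, 0.3% parasitemia/2.5% Hct final; cpd 72 h, 37 C, 5% CO2; lysis buffer with saponin/triton/SYBR Green I, o/n RT dark; FI 485/535; norm. to artemisinin (0.29 uM) and DMSO.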

ATS189 = tested on: ATS189
Summary of the method: as §1

C2A = tested on: C2A
Summary of the method: as §1

CP203 = tested on: CP203
Summary of the method: as §1

CP217 = tested on: CP217
Summary of the method: as §1

CP250 = tested on: CP250
Summary of the method: as §1

CP256 = tested on: CP256
Summary of the method: as §1

CP269 = tested on: CP269
Summary of the method: as §1

CP291 = tested on: CP291
Summary of the method: as §1

CP297 = tested on: CP297
Summary of the method: as §1

CP315 = tested on: CP315
Summary of the method: as §1

CP329 = tested on: CP329
Summary of the method: as §1

DFO2036 = tested on: DFO2036
Summary of the method: as §1

DIV14 = tested on: DIV14
Summary of the method: as §1

DIV17 = tested on: DIV17
Summary of the method: as §1

FAB9 = tested on: FAB9
Summary of the method: as §1

JCK = tested on: JCK
Summary of the method: as §1

PAD = tested on: PAD
Summary of the method: as §1

Measured: Potency

CC1CCC(C(C)C)C(O)C1 (configuration not stated)
inactive: AS120 | ATS189 | C2A | CP203 | CP217 | CP250 | CP256 | CP269 | CP291 | CP297 | CP315 | CP329 | DFO2036 | DIV14 | DIV17 | FAB9 | JCK | PAD

CC(c1ncncc1F)[C@](O)(Cn1cncn1)c1ccc(F)cc1F (some centres not stated)
inactive: AS120 | ATS189 | C2A | CP203 | CP217 | CP250 | CP256 | CP269 | CP291 | CP297 | CP315 | CP329 | DFO2036 | DIV14 | DIV17 | FAB9 | JCK | PAD

CC(=O)NC[C@@H]1CN(c2ccc(N3CCOCC3)c(F)c2)C(=O)O1
inactive: AS120 | ATS189 | C2A | CP203 | CP217 | CP250 | CP256 | CP269 | CP291 | CP297 | CP315 | CP329 | DFO2036 | DIV14 | DIV17 | FAB9 | JCK | PAD

CC12C=CC(=O)C=C1[C@@H](F)CC1C2C(O)CC2(C)C1CC[C@]2(O)C(=O)CO (some centres not stated)
inactive: AS120 | ATS189 | C2A | CP203 | CP217 | CP250 | CP256 | CP269 | CP291 | CP297 | CP315 | CP329 | DFO2036 | DIV14 | DIV17 | FAB9 | JCK | PAD

Source: PubChem BioAssay (NCATS)
